These results are taken from the supplement of paper PMC4894684.

Counter-ions that a name gives are not always drawn. ± gives the standard deviation of the averaged measurements. Hit rate of the full screen: of about 1,000 compounds, about 15 (2%) showed an effect of 50% or more. The entries come from a sample that favours strong results as a whole.

This experiment relates to HFF. The experiment in a line: uninfected host cell viability relative to vehicle control; higher = less host cell toxicity. Particulars: 5 µM; 72 h; oxygen 21 %.
Take `Cn1cnnc1Sc1c([N+](=O)[O-])ncn1C`: the “uninfected host cell viability” value turned out to be 89.361 ± 0.008%.

Turning to `Cn1cc(C2=C(c3cn(CCCSC(=N)N)c4ccccc34)C(=O)NC2=O)c2ccccc21` [Ro 31-8220 mesylate], the “uninfected host cell viability” value came to 14.2 ± 0.54%. Next, `COc1cc(Br)c(S(=O)(=O)Nc2ccc(Cl)c(O[C@@H]3CCN(C)C3)c2)cc1OC`: 96.9 ± 3%. With `Nc1nc(NCC2CCC(CNS(=O)(=O)c3cccc4ccccc34)CC2)nc2ccccc12` (stereo not given) the figure was 58.6 ± 2.7%; with `CCC(=O)NC[C@H](Cc1ccc(OCCc2nc(-c3ccccc3)oc2C)cc1)N/C(C)=C\C(=O)c1ccc(C(F)(F)F)cc1`, 102 ± 1.4%; with `O=C(NCCCCN1CCN(c2cccc(Cl)c2Cl)CC1)c1ccc2c(c1)Cc1ccccc1-2`, 88.9 ± 4%.

For `CN(Cc1ccccc1)C(=O)[C@H](Cc1ccc2ccccc2c1)NC(=O)[C@@H]1CCCN1C(=O)Nc1ccccc1[N+](=O)[O-]`, the “uninfected host cell viability” value was determined as 87.6 ± 1.8%. With `COc1ccc(NS(=O)(=O)c2ccc(I)cc2)cc1N1CCN(C)CC1` the figure was 81.6 ± 2.9%. With `CCS(=O)(=O)N(C)[C@H]1c2cc(C#N)ccc2OC(C)(C)[C@@H]1O` (racemic) [Chromanol 293B] the figure was 91.3 ± 6.7%; with `CN(C)C(=O)C(=O)c1cn(C)c2cc(Cl)c(C(=O)N3CCC(Cc4ccc(F)cc4)CC3)cc12`, 88.4 ± 2.3%.

On to `CCOCC(O)COc1ccc(NC(=O)CC[S+](C)C)cc1` (stereo not given) [Suplatast tosylate], for which the “uninfected host cell viability” value was 97.7 ± 1.6%. With `C[C@H](NC[C@H](O)CP(=O)(O)Cc1ccccc1)c1ccc(Cl)c(Cl)c1` the figure was 87.23 ± 0.39%.

Consider `N=C(CC(O)COc1ccccc1-c1ccccc1)N1CCCCC1` (stereo not given), for which the “uninfected host cell viability” value worked out at 89.4 ± 2.9%. With `CCS(=O)(=O)N1CCC[C@@H]2CN3CCc4cc(OC)ccc4[C@@H]3C[C@@H]21` the figure was 85.4 ± 2.9%; with `NC(C(=O)O)c1ccc(C(=O)O)c(C(=O)O)c1` (stereo not given), 83.7 ± 3.5%; with `O=[N+]([O-])c1cc(Cl)ccc1S(=O)(=O)N1CCN(Cc2ccccc2)CC1`, 98.8 ± 3.2%. Consider `COc1ccc(Cl)cc1NC(=O)Nc1cc(C)nc2ccccc12`, for which the “uninfected host cell viability” value is 70.73 ± 0.28%. Next, `O=C1C(Cl)=C(NCCN2CCOCC2)C(=O)c2ncccc21`: 34.44 ± 0.16%; `O=c1[nH]nc(Sc2ncc([N+](=O)[O-])s2)n1-c1ccc2c(c1)OCCO2`: 99.61 ± 0.28%. Next, `c1ccc(C(O[C@@H]2CCCN(CCc3ccc4c(c3)OCO4)C2)c2ccccc2)cc1` [Zamifenacin fumarate]: 90.5 ± 1%. Next, `Nc1nc2c(ccc3ccccc32)s1`: 77.6 ± 1.3%; `Cc1[nH]c(/C=C2\C(=O)Nc3ccc(S(=O)(=O)Cc4c(Cl)cccc4Cl)cc32)c(C)c1C(=O)N1CCC[C@@H]1CN1CCCC1`: 89.5 ± 2.3%. With `O=c1cc(N2CCNCC2)oc2c(-c3ccccc3)cccc12`, the “uninfected host cell viability” value worked out at 87.4 ± 1.8%. Next, `CN(CCCN1c2ccccc2CCc2ccccc21)CC(=O)c1ccc(Cl)cc1` [Lofepramine]: 89.6 ± 1.2%; `O=C1NC(=O)c2cc(Nc3ccc(F)cc3)c(Nc3ccc(F)cc3)cc21`: 86.353 ± 0.013%. Next, `FC(F)(F)c1cccc(-c2noc(-c3cc(-c4ccccc4)c(C(F)(F)F)s3)n2)c1`: 90.4 ± 2.4%; `COC(=O)C1=C(C)NC(C)=C(C(=O)OCCCN2CCC(c3ccccc3)(c3ccccc3)CC2)[C@H]1c1cccc([N+](=O)[O-])c1` [(S)-(+)-Niguldipine hydrochloride]: 76.95 ± 0.17%; `Cc1cc(/C(=C/Nc2ccc(Cl)cc2)C(=O)Nc2ccc(Cl)cc2)on1`: 86.9 ± 4.8%.

Take `CCOC(=O)c1c(C)[nH]c2ccc3c(c12)CN1CCc2cc(OC)ccc2C1O3` (stereo not given): the “uninfected host cell viability” value worked out at 96.1 ± 2.8%. With `COC(=O)c1sccc1S(=O)(=O)Nc1ccc(Nc2ccccc2)cc1OC`, the “uninfected host cell viability” value came to 77.8 ± 0.79%.

For the compound `COC(=O)C[C@](O)(CCCC(C)(C)O)C(=O)O[C@@H]1C(OC)=C[C@]23CCCN2CCc2cc4c(cc2[C@H]13)OCO4` [Homoharringtonine], the “uninfected host cell viability” value worked out at 28.6 ± 2.8%.

`N[C@H](C(=O)O)c1ccc(O)c(C(=O)O)c1` [(S)-3-Carboxy-4-hydroxyphenylglycine]: the “uninfected host cell viability” value is 83.1 ± 0.11%. On to `O/N=C/c1ccc(-c2ccc(O)c(F)c2)c(Cl)c1O`, for which the “uninfected host cell viability” value was determined as 91.86 ± 0.49%. Regarding `CNC(=O)[C@@H](Cc1ccccc1)N(C)C(=O)[C@@H](Cc1ccc2ccccc2c1)N(C)C(=O)/C=C/CC(C)(C)N` [Tabimorelin], the “uninfected host cell viability” value was 79.1 ± 1.2%. Next, `CCN(CC)CCCC(C)Nc1nc(C)cc(Nc2ccc3nc(C)cc(N)c3c2)n1` (stereo not given): 80.4 ± 1.2%; `CC(Cc1ccccc1)(NC(=O)CN)c1ccccc1` (stereo not given) [Remacemide hydrochloride]: 85.5 ± 1.2%.

For the compound `C=C1/C(=C\C=C2/CCC[C@]3(C)[C@@H]([C@H](C)/C=C/[C@@H](O)C4CC4)CC[C@@H]23)C[C@@H](O)C[C@@H]1O` [Calcipotriol], the “uninfected host cell viability” value was 83.9 ± 3.1%.

Regarding `CC#CCOC(=O)C1=CCCN(C)C1` [Arecaidine but-2-ynyl ester tosylate], the “uninfected host cell viability” value was 88 ± 1.3%. With `CCCCCCCCCCCCCCCC(=O)O[C@H](CC(=O)O)C[N+](C)(C)C` (racemic) [(±)-Palmitoylcarnitine chloride] the figure was 89.8 ± 4.6%; with `CC[C@H](CO)Nc1nc(Nc2cccc(-c3ccccn3)c2)c2ncn(C(C)C)c2n1` [(R)-DRF053 dihydrochloride], 84.1 ± 1.9%; with `O=C(Nc1cc(C(F)(F)F)cc(C(F)(F)F)c1)c1cc(Cl)ccc1O`, 46.8 ± 2.5%. With `CCCCC/N=c1\ccn(Cc2ccccc2)c2ccccc12` the figure was 83.1 ± 2.5%; with `CCCCCCCCc1ccc(-c2ccc(C(=O)O)cc2)cc1`, 85.5 ± 5%; with `CC(C)c1ccc(C(=O)c2cccs2)c(SCCCCCCCCN(C)C)n1`, 74.54 ± 0.56%.

In the case of `Nc1ccc(-c2cccc3c(=O)cc(N4CCOCC4)oc23)cc1`, the “uninfected host cell viability” value worked out at 77 ± 0.83%. As to `Cc1oncc1C(=O)Nc1ccc(C(F)(F)F)cc1` [Leflunomide], the “uninfected host cell viability” value was 93.41 ± 0.27%.

For the compound `CCN(c1ccccc1)c1cc(=NC)n(C)c(C)n1`, the “uninfected host cell viability” value was 92.2 ± 1.3%. Next, `COc1ccccc1C1(O)CCN(CCCn2c3ccccc3c3ccccc32)CC1` [NNC 05-2090 hydrochloride]: 81.9 ± 1.6%; `O=c1cc(N2CCOCC2)oc2c1ccc1ccccc12`: 82.9 ± 0.9%. With `COc1cc(NC(=O)c2ccccn2)ccc1Cl` the figure was 95.9 ± 2.8%. Next, `Cc1ccc2c(c1)c1c3n2CCNC3CCC1` (stereo not given) [Pirlindole mesylate]: 88 ± 6.3%; `CC1c2ccccc2CN1CC1=NCCN1` (stereo not given): 89 ± 2.3%; `CN1CC(=O)N=C1NC(=O)Nc1cccc(Cl)c1` [Fenobam]: 80.93 ± 0.68%. For the compound `Cc1cc(Cn2cnc3c2CC(C(=O)O)N(C(=O)C(c2ccccc2)c2ccccc2)C3)ccc1N(C)C` (stereo not given), the “uninfected host cell viability” value came out at 82.1 ± 3.1%. Next, `CC(C)Oc1cccc(-n2c(CCc3c[nH]c4ccc(Br)cc34)nc3ccccc3c2=O)c1`: 92.8 ± 5.5%.
